In article PMC6792352, “Limited Chemical Structural Diversity Found to Modulate Thyroid Hormone Receptor in the Tox21 Chemical Library” (Environmental Health Perspectives, 2019):
Where a name gives a salt, the structure may show the parent alone.

Tested on: thyroid hormone receptor (endogenous TRα and TRβ)
Parameters: species or system GH3-TRE-Luc (rat pituitary); GH3-TRE-Luc luciferase reporter, antagonist mode against 1 nM T3, loss of signal, qHTS
Conditions: antagonist mode, 1 nM T3, no GH3 cytotoxicity hit, 24 h, read-out: Average AC50 (uM) GH3-TRE-Antag

For COc1ccc(N)cc1 [4-Methoxyaniline], the AC50 was 89.4 µM.

Oc1cc(Cl)c(Cl)cc1Cl [2,4,5-Trichlorophenol] was tested, and the AC50 was over 50 µM.

For COc1ccc(N)cc1 [4-Methoxyaniline hydrochloride], the AC50 was 81.8 µM.

With Oc1cc(Cl)c(Cl)cc1Cl [2,4,5-Trichlorophenol sodium salt] the AC50 was 77.4 µM.
